The sample as a whole holds a higher share of hits than the screen did.
FECH inh – inhibitors of human ferrochelatase; purified FECH, Ni-mesoporphyrin absorbance 550 nm; AID 1671448; actives 3.3% (n = 20,000); calls only at 10 µM (by protocol); P22830;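 active = enzyme reaction rate more than 3 SD below the solvent-only control wells on the same plate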;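 also: lower slope than DMSO wells means FECH inhibition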
Target sequence (P22830 whole entry, looked up): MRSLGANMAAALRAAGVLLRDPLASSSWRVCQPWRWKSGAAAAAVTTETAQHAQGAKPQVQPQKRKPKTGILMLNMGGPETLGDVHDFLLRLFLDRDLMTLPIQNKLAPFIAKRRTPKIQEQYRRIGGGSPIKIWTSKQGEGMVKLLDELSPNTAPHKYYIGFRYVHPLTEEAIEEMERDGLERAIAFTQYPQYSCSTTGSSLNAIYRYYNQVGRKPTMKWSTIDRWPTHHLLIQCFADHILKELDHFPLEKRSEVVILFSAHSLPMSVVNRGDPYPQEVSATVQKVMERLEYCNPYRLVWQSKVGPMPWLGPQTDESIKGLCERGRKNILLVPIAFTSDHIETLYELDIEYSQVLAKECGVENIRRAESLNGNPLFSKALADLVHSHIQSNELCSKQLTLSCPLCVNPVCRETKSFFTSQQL
Calls only; 0 = inactive; + = active, no number.

SMILES | FECH inh
CCN(C/C=C/c1ccccc1)C(=O)c1ccc(C#CC(C)(C)O)o1 | 0
COc1ccc(Cl)cc1S(=O)(=O)N1CCN(Cc2nc3cccnc3n2-c2ccccc2)CC1 | 0
C=CCNC(=O)c1ccccc1NC(=O)CN1c2ccc(C(C)C)cc2-c2ccccc2S1(=O)=O | 0
COc1ccc(CNc2nc3nc(CNc4ccc(C)c(C)c4)cc(=O)n3[nH]2)cc1 | 0
CC(CO)(CO)NC(=O)CCSc1ccc2c(c1)OCCO2 | 0
CSCC[C@H](N)C(=O)Nc1cccc(C(=O)Nc2c(C)cccc2C)c1 | 0
O=C(NC1CCCCC1)c1nc[nH]c1C(=O)NCC1CC1 | 0
CCOc1ccc(OCC)c(S(=O)(=O)N2CCN(c3nc(C)cc(Nc4ccc(C)cc4)n3)CC2)c1 | 0
O=C(CN1c2ccc(F)cc2-c2ccccc2S1(=O)=O)NCCN1CCOCC1 | 0
Cc1ccc(C2=CC(c3ccccc3Cl)n3nc(NS(C)(=O)=O)nc3N2)cc1 (configuration not stated) | 0
CCOc1ccc(S(=O)(=O)NCCn2c(-c3ccc(C)cc3)nc3cccnc32)cc1 | +
O=C1CCS(=O)(=O)N1c1ccc(S(=O)(=O)NC2CCCCC2)cc1 | 0
CCc1ccc2c(c1)-c1ccccc1S(=O)(=O)N2CC(=O)NCCN1CCOCC1 | 0
OCCn1ncc2c1CN(c1noc(-c3ccccc3)n1)C2 | 0
CC(=O)NCCc1cn(-c2ccc3c(c2)CCCN3C(C)=O)cn1 | 0
Cc1ccc(C)c(CN2CCCN(CC(=O)Nc3ccc(C)c(F)c3)S2(=O)=O)c1 | 0
Cc1ccc(OC2(C(=O)N3C[C@H](OC(C)C)[C@@H](O)C3)CCNCC2)cc1 | 0
O=S(=O)(Nc1nc2n(n1)C(c1ccc(F)cc1)C=C(c1ccccc1)N2)c1ccc(Cl)cc1 (configuration not stated) | 0
O=C(O)C1CC2(CCNCC2)CN1Cc1cccc2nonc12 (configuration not stated) | 0
O=C1C2CC=CCC2C(=O)N1c1nc2n(n1)C(c1ccc(Cl)cc1)C=C(c1ccc(Cl)cc1)N2 (configuration not stated) | 0
COc1ccc(CC(=O)N(Cc2nc3nc(C)cc(C)n3n2)c2ccc(Cl)cc2)cc1 | 0
Cc1cc(C(=O)Nc2cnc3n2CCCC3)n[nH]1 | 0
CCOc1ccc(NC(=O)CN2CCCN(Cc3cc(C)ccc3C)S2(=O)=O)cc1 | +
CCc1c(C)nc2ncnn2c1Sc1ccc(NC(=O)Nc2ccccc2OC)cc1 | 0
O=c1c(Nc2ccc(F)cc2)c(-c2ccc3c(c2)CCCC3)c1=O | 0
SMILES | FECH inh
O=C(Nc1ccc(Br)cc1F)N1CCC(n2cnc3cccnc32)CC1 | +
Cc1ccc(Cl)cc1NC(=O)CN1CCN(Cc2ccc(F)cc2Cl)S1(=O)=O | 0
O=c1cc(CNc2cccc(Cl)c2)nc2nc(NCc3ccccc3)[nH]n12 | 0
COc1ccc(OC)c(NC(=O)CN2CCCN(Cc3ccccc3)S2(=O)=O)c1 | 0
Cc1ccc(N2C(=O)CCS2(=O)=O)cc1S(=O)(=O)Nc1cccc(C)c1C | 0
COc1cc(-c2nc(CCc3ccccc3)nn2-c2ccccn2)ccn1 | 0
Cc1ccc(N(Cc2nc3nc(C)cc(C)n3n2)S(=O)(=O)c2ccccc2)cc1 | +
O=c1cc(CN2CCCC2)nc2nc(NCc3ccc(Cl)cc3)[nH]n12 | 0
Cc1ccc(N2C(=O)CCS2(=O)=O)cc1S(=O)(=O)Nc1ccccc1 | +
CCCNCc1cc(=O)n2[nH]c(NCc3ccc(OC)cc3)nc2n1 | +
Cc1cc(C)cc(NS(=O)(=O)c2cc(C(=O)N3CCCCC3)cs2)c1 | 0
COc1ccccc1NC(=O)Nc1nc(CC(=O)Nc2cc(C)ccc2C)cs1 | 0
Cc1cc2nc(CSc3nnc(-c4cc(C)n(C)n4)o3)cc(=O)n2o1 | 0
Cc1cc(-n2cnnc2CN2CCN(c3cccc(C)c3C)CC2)n(C)n1 | 0
CNc1cc(C(=O)N(Cc2noc(C)n2)C(C)C)ccn1 | 0
CC(=O)c1ccc(N2CCN(S(=O)(=O)c3cc(C(=O)N4CCCC4)cs3)CC2)cc1 | +
Cc1ccc(NC(=O)NCCn2c(-c3ccncc3)nc3cccnc32)c(C)c1 | +
Cc1ccc(NC(=O)CN2CCN(Cc3ccc(Cl)cc3)S2(=O)=O)cc1C | 0
O=c1cc(CNc2ccc(Cl)cc2)nc2nc(NCc3ccccc3)[nH]n12 | +
Cc1cc(C)n(CCC(=O)NC(C)c2ccc3c(c2)OCCCO3)c(=O)n1 (configuration not stated) | 0
C/C=C(\C)c1c(-c2ccccc2)ncn1Cc1cccnc1 | 0
Cc1cccc(-c2ncc(CNCCS(=O)(=O)N3CCCC3)cn2)c1 | 0
COc1ccc(NC(=O)CN2CCCN(Cc3ccc(C)cc3)S2(=O)=O)cc1Cl | 0
Cc1cc2nc(CSc3nnc4c(n3)[nH]c3ccccc34)cc(=O)n2o1 | +
Cc1ccc(-n2c(CN3CCN(S(=O)(=O)c4ccc(F)cc4)CC3)nc3cccnc32)cc1 | 0
Cc1ccc(NC(=O)CN2CCN(Cc3ccccc3C)S2(=O)=O)cc1C | 0
Cc1ccc(C(C)NC(=O)CN2CCC(O)(Cn3ccnc3)CC2)cc1 (configuration not stated) | 0
CC(=O)c1ccc(N2CCN(S(=O)(=O)c3cc(C(=O)N4CCCCC4)cs3)CC2)cc1 | 0

Screens (PubChem BioAssay)
